esBAF inh: blocks esBAF chromatin remodeling in mouse ES cells; hit rate 2% among 350,000; Bmi1-luciferase knock-in reporter, 24 h; 100% = twice the neutral-well signal; reporter increase, % at 12.5 µM; in the data active means activation above about 40%; inconclusive means no clear call, values can overlap the other calls;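 further: 0% = median of the plate's neutral control wells and 100% = double that signal; a rise in the Bmi1 reporter signal indicates esBAF inhibition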
FGF22 binding: binders of recombinant human FGF22 by thermal shift. Q9HCT0. SYPRO orange fluorescence; percent of sucrose octasulfate shift, DMSO zero. activity (Tm shift, normalised), % at 9.99 µM. hit rate 1.5% among 340,000;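 active means mean Tm shift, scaled 0 neutral to 100 positive control, at about 1.3% or above, every replicate too, limit read from the data; inconclusive means no clear call, values can overlap the other calls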
MITF TRPM1 HTS: activators of MITF-driven TRPM1 promoter activity in SK-MEL-5 cells; SK-MEL-5 TRPM1-promoter luciferase, 24 h; % of positive control, neutral wells = 0; activation, % at 12.5 µM; hit rate 0.75% among 300,000;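 active means mean activation of at least 80% with every replicate also reaching 80%; inconclusive means mean reaches 80% but some replicate falls short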;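 further: 0% = neutral control wells and 100% = parthenolide positive control wells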
Wnt bcat act: activators of Wnt/beta-catenin signaling. Wnt/beta-catenin reporter cell assay, activator, plate reader. activation, % at 9.35 µM. hit rate 1.2% among 300,000. AID 743398; in the data active means activation above about 30%, passing the limit was not always enough; inconclusive means no clear call, values can overlap the other calls;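 further: 0% = neutral control wells and 100% = positive control wells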
MLL AF4-AF9 inh: blocks AF4 peptide binding to human AF9 | hit rate 0.47% among 350,000 | P42568 | AlphaScreen, biotin-AF4 peptide binding to FLAG-AF9 | inhibition, % at 10 µM;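 active means every replicate reaching a set inhibition limit, whatever the replicate mean, cut at about 25% in these data; inconclusive means mean inhibition reaches that limit but some replicates miss it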;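 further: 0% = plate neutral control median and 100% = total signal loss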
Target sequence (P42568 whole entry, looked up): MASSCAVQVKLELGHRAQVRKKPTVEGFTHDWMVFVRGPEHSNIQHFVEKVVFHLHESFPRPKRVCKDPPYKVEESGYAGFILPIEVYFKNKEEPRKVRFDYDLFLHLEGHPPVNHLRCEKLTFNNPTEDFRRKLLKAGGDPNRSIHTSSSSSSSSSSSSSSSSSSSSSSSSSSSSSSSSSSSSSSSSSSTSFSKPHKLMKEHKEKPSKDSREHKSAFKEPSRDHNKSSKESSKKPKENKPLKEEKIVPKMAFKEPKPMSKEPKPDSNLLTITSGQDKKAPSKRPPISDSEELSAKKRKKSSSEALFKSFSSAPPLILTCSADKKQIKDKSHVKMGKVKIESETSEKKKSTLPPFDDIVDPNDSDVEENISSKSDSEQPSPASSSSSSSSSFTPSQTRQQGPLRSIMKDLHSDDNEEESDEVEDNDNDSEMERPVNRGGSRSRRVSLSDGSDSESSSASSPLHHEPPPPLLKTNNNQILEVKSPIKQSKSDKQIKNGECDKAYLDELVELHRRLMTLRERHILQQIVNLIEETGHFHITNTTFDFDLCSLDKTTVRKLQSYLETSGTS
SMARCA2 act: increases SMARCA2 function in MMTV reporter cells. activation, % at 9.1 µM. hit rate 1% among 370,000. MG213 cells, MMTV-luciferase reporter, dexamethasone, overnight; in the data active means activation above about 7.8%;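 further: 0% = vehicle wells and 100% = reference activator wells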
Starred values were filed as active, the others as inactive; ? = inconclusive; . = not tested or not shown. A selection: hits, their analogues and other compounds. The true share with any hit is near 4.3%.

SMILES	esBAF inh	FGF22 binding	MITF TRPM1 HTS	Wnt bcat act	MLL AF4-AF9 inh	SMARCA2 act
O=C(NCCc1ccncc1)[C@@H]1[C@@H](CO)[C@@H]2Cn3c(ccc(-c4ccccc4)c3=O)[C@H]1N2	-4	0	.	.	-1	.
O=C(NCc1ccccc1)NCc1cccs1	9	43*	24	-2	0	-1
COc1cccc(NC(=S)NC(=O)Cc2ccccc2)c1	.	0	.	9	0	-1
COc1ccc(-c2ocnc2C(=O)Nc2ccccc2N2CCCCC2)cc1	9	.	3	-3	.	2
Cc1ccc(-n2nnc(-c3cnc4ccccc4c3)n2)cc1	-37	0	-6	23	2	7
Cc1cccc(NC(=O)COc2ccc(Br)cc2/C=N/O)c1	.	0	122*	15	0	2
CSc1nnc(NC(=O)C2CCCCC2)s1	45*	0	34	12	0	-4
COc1ccc(C(=O)NCCn2ccc3ccccc32)cc1	44*	.	98*	.	.	2
O=C(COc1ccccc1Cl)N1CCc2ccccc21	64*	0	66	21	-1	5
C[C@@H]1CCCCO[C@@H](CN(C)C(=O)CCCN(C)C)[C@H](C)CN([C@@H](C)CO)C(=O)c2cc(NC(=O)C3CCCCC3)ccc2O1	-1	1	.	.	-4	.
Cc1ccccc1Cn1nnc(-c2cccc(C(=O)O)c2)n1	15	.	-1	39*	.	2
CCOc1ccccc1C(=O)N[C@H](C(=O)OCc1csc(CC(=O)Nc2ccc(C)cc2)n1)C(C)C	.	0	-8	-1	-2	1
Cc1cccc(S(=O)(=O)N2[C@@H]3c4cccc(=O)n4C[C@H]2[C@H](CO)[C@H]3C(=O)NC2CCC2)c1	-2	0	.	.	-2	.
O=S1(=O)c2ccc(Br)cc2OC[C@H](Cc2ccccc2)N1Cc1cn(Cc2ccc(F)cc2)nn1	.	.	.	.	.	-5
COc1cc(/C=C2\SC(=S)N(CC(=O)NC(C)(C)C)C2=O)cc(OC)c1OC	7	43*	-1	-6	1	-4
CCC(=O)Nc1ccc2c(c1)C(=O)N(C)C[C@H](OC)[C@H](C)CN(Cc1ccccc1OC)[C@H](C)CO2	1	0	.	.	-7	.
O=C(Nc1cccc(Cl)c1)Nc1ccc2c(c1)OCO2	58*	.	43	32*	.	5
CCOC(=O)N1CCN(S(=O)(=O)c2ccc(C(=O)N(CCCN(C)C)c3nc4ccc(Cl)cc4s3)cc2)CC1	-2	0	-53	-2	4	1
NC(=O)c1ccccc1NC(=O)COc1ccc2c(c1)OCO2	48*	0	132*	25	?	7
Cc1cc(C)cc(NC(=O)c2cc(C)n(Cc3cccs3)c2C)c1	38	0	103*	2	2	5
Oc1c(CN2CCOCC2)cc(CN2CCOCC2)cc1CN1CCOCC1	-10	0	17	-6	-3	-4
COc1cc(NC(=S)NC(=O)c2ccco2)ccc1NC(=O)C(C)C	.	0	8	1	-1	-2
C=CCSc1n[nH]c(-c2ccccc2)n1	53*	.	71	.	.	2
O=C(COc1ccc(Cl)cc1)NCc1nnc(SCC(=O)N2CCCCCC2)o1	-4	43*	15	-7	-3	0
N/C(=N\OC(=O)c1cccc2ccccc12)c1ccncc1	-17	0	55	14	20	3
SMILES	esBAF inh	FGF22 binding	MITF TRPM1 HTS	Wnt bcat act	MLL AF4-AF9 inh	SMARCA2 act
CCOc1ccc(S(=O)(=O)Nc2cccc(-c3ccc(N4CCCCCC4)nn3)c2)cc1	34	0	36	5	-4	5
OC(c1ccc(F)cc1)c1nc(-c2ccc(F)c(Cl)c2)cs1 (stereo unspecified)	11	0	.	-1	-5	0
Nc1nc2ccc(OC(F)(F)F)cc2s1	43*	0	41	11	-1	-3
COc1ccc(-c2nnc(NC(=O)C(C)C)s2)c(OC)c1	42*	0	46	34*	-5	3
C=CCc1c(C)nc2ccc(C(=O)OCC)cc2c1Cl	53*	0	44	2	0	-4
CCC(=O)N1C[C@@H](C)[C@@H](OC)CN(C)C(=O)c2ccc(NC(=O)c3ccc(F)cc3)cc2OC[C@@H]1C	1	0	.	.	-1	.
CN1C(=O)c2cc(NC(=O)c3cccc(F)c3)ccc2OC[C@@H]2O[C@H](CC(=O)NC3CCC3)CC[C@@H]21	6	0	.	.	.	.
O=[N+]([O-])c1ccc(/C=N/Nc2nc(NCc3ccccc3)nc(N3CCOCC3)n2)cc1	.	42	-4	-5	-1	1
Cn1c(N)c(C(=O)COC(=O)c2ccc(Cl)nc2)c(=O)n(C)c1=O	.	43*	-5	0	-1	-2
N#Cc1cccc(-c2ccc3c(c2)[C@@H]2[C@@H](CCN2C(=O)c2ccncc2)[C@@H](CO)N3)c1	61*	0	.	.	-4	.
O=C(Nc1ccc(-c2nc3ccccc3s2)cc1)c1cc(-n2cnnc2)ccc1Cl	60*	0	-49	4	4	-4
O=C(O)c1ccc(NC(=O)c2cn(-c3ccccc3)nc2-c2ccccc2)cc1	34	.	20	0	0	4
Cc1ccccc1S(=O)(=O)N(C)C[C@H]1OCc2cnnn2CCCC(=O)N([C@H](C)CO)C[C@@H]1C	2	0	.	-1	2	-4
Cc1cc(=O)oc2cc(OC(C)C(=O)NCC3CCC(C(=O)O)CC3)ccc12 (stereo unspecified)	-3	0	7	-2	-1	2
COc1ccc(C)cc1NC(=O)CSc1nnnn1Cc1ccccc1	.	.	-5	44*	.	4
Cc1csc(NC(=O)c2cc3ccccc3o2)n1	-28	0	7	?	-9	4
C[C@@H]1CCCCO[C@@H](CN(C)C(=O)Nc2ccc(C(F)(F)F)cc2)[C@@H](C)CN([C@H](C)CO)C(=O)c2cc(NS(=O)(=O)c3cn(C)cn3)ccc2O1	-1	-1	.	.	7	.
CCN(CC)S(=O)(=O)c1ccc(OCCNS(C)(=O)=O)cc1	.	0	3	0	-2	-3
O=S(=O)(Cc1ccccc1)N1CCCCN2[C@H](CO)[C@H](c3ccc(-c4ccc(F)cc4)cc3)[C@H]2C1	-6	-1	.	.	-3	.
CC1CCN(C(=O)COC(=O)c2ccc3c(c2)OCO3)CC1	48*	0	67	20	-5	2
COc1ccccc1NC(=O)CSc1nncn1-c1ccccc1	-2	0	.	-1	-3	3
Cn1c(-c2cc3ccc(OC(=O)C(C)(C)C)cc3oc2=O)nc2ccccc21	22	.	54	34*	.	0
COCc1nc2oc3ccc(C)cc3c(=O)c2cc1C(=O)OC	16	0	91*	4	0	3
CC1CCCCN1CCCNC(=O)c1ccc2c(c1)NC(=O)CN2C (stereo unspecified)	-6	0	.	-1	-2	7.9*
COc1cccc(NC(=O)c2ccc(NC(=O)C(C)(C)C)cc2)c1	66*	0	72	13	3	0

Screens: PubChem, several laboratories
